# PubChem BioAssay
# Active and inactive are the calls of the source.
# Key:
# [1] = binders of probe aFSTL3 on microarray, primary screen, stem cell growth factor project, biochemical, small-molecule microarray, fluorescence 635/667 (AID 1064); conditions: higher = more signal;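 further: measures binding of the biotinylated anti-FSTL3 antibody to printed compounds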
# [2] = binders from COS7 lysate, DM2A8 probe, primary screen, torsin A project, cell lysate, small-molecule microarray, fluorescence 635/667 (AID 1065); conditions: higher = more signal, COS7 lysate expressing mutant human TOR1A
# [3] = binders of probe aFGF2 on microarray, primary screen, stem cell growth factor project, biochemical, small-molecule microarray, fluorescence 635/667 (AID 1067); conditions: higher = more signal;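 further: measures binding of biotinylated aFGF2 protein to printed compounds on slides; z-score merges feature fluorescence and signal-to-noise across triplicate slides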
# [4] = binders of probe aFGF10 on microarray, primary screen, stem cell growth factor project, biochemical, small-molecule microarray, fluorescence 635/667 (AID 1071); conditions: higher = more signal;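 further: score merges 667 nm spot intensity and signal to noise from triplicate slides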
# [5] = target: Neurogenic locus notch homolog protein 2 (Homo sapiens) (UniProt Q04721); test: Notch2 binders on small-molecule microarrays, primary screen, biochemical, small-molecule microarray, 635 nm fluorescence, stem cell growth factors (AID 1073); conditions: Notch2 binding, higher = more signal
# Chain of Neurogenic locus notch homolog protein 2 (Homo sapiens) (Q04721 whole entry, looked up, canonical isoform): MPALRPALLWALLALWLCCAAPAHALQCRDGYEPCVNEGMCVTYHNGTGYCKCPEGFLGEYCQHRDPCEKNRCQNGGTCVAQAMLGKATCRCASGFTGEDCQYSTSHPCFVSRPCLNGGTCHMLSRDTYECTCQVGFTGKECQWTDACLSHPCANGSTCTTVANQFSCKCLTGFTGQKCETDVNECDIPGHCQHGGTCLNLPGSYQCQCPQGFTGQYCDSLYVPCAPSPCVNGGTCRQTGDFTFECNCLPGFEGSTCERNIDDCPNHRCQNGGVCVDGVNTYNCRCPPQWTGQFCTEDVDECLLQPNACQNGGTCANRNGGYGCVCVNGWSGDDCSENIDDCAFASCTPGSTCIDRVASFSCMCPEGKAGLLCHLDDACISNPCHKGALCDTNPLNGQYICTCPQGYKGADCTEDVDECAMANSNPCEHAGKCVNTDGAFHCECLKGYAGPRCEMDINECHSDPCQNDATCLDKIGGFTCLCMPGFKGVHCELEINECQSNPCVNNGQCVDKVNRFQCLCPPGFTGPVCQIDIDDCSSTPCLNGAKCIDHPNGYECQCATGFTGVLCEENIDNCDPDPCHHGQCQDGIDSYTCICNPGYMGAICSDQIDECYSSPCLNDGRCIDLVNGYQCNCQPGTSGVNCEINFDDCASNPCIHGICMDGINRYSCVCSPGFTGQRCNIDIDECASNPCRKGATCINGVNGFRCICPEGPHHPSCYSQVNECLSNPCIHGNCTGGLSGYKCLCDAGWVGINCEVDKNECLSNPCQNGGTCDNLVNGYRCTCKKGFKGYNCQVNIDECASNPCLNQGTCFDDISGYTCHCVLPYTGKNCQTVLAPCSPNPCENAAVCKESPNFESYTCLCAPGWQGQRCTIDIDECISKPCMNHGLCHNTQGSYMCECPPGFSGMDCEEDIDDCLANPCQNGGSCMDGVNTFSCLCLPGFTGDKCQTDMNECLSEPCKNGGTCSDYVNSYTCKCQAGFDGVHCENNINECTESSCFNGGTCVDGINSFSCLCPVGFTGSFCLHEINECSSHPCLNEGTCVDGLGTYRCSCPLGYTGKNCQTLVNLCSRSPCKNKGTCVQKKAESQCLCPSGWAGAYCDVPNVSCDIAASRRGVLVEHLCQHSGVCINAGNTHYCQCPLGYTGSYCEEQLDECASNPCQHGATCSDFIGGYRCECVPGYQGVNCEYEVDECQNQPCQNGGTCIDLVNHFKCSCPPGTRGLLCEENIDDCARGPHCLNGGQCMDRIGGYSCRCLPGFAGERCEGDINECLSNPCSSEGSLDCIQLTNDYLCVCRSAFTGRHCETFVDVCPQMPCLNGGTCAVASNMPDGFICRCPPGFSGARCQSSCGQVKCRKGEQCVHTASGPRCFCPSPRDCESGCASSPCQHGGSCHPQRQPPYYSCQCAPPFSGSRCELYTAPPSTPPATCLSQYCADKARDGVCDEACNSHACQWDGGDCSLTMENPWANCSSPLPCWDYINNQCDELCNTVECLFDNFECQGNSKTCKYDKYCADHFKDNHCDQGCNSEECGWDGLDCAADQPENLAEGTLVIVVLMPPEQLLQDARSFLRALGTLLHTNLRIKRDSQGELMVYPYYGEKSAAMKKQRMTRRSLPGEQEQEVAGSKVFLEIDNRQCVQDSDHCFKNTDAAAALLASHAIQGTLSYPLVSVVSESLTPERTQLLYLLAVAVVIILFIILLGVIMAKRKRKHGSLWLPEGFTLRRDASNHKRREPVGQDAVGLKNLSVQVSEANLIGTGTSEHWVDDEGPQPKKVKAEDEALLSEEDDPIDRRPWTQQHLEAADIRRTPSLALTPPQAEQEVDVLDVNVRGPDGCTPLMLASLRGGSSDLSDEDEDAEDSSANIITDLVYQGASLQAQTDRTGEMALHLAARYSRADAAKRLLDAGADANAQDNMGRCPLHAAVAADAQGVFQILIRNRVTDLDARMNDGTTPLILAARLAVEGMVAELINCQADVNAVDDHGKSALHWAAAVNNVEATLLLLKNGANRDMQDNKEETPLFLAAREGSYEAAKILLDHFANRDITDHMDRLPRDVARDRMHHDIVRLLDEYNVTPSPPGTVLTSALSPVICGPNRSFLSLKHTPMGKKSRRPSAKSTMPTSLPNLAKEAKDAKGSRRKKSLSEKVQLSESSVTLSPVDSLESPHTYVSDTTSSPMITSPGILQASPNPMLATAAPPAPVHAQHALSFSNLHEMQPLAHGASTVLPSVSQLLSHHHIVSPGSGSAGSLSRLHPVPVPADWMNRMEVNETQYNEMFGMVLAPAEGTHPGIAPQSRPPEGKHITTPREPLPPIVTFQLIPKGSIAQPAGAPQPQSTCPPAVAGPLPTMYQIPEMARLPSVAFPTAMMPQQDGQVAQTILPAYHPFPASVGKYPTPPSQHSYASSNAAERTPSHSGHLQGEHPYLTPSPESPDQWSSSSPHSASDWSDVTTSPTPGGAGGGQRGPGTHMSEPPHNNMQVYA
# [6] = target: Pro-neuregulin-1, membrane-bound isoform (Homo sapiens) (UniProt Q02297); test: NRG1 binders on small-molecule microarrays, primary screen, psychiatric disease protein project, biochemical, small-molecule microarray, fluorescence 635/667 (AID 1075); conditions: NRG1 binding, 635 nm fluorescence, higher = more signal;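 further: score combines 667 nm spot fluorescence with signal to noise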
# Chain of Pro-neuregulin-1, membrane-bound isoform (Homo sapiens) (Q02297 whole entry, looked up, the tested form may be a part, canonical isoform): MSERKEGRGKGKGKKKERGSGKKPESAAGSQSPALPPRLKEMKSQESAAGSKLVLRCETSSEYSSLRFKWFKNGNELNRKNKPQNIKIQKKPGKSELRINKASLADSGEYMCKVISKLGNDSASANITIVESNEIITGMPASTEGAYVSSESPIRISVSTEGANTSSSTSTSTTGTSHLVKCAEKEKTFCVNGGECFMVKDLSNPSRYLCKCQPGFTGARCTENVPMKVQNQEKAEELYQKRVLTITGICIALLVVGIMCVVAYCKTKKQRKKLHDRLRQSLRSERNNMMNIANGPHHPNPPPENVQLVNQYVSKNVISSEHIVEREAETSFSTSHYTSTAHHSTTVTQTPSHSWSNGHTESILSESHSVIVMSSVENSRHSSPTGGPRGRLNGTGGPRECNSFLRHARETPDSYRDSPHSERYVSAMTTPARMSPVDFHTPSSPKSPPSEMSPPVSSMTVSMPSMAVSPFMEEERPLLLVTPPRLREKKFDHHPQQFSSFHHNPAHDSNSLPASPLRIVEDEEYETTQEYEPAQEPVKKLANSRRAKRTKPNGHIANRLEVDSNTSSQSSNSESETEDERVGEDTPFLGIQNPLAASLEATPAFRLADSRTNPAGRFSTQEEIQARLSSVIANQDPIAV
# [7] = tested on: Neuregulin-1 EGF-like domain; test: binders of neuregulin-1 EGF-like domain, primary screen, biochemical, small-molecule microarray, 635 nm fluorescence (AID 1081); conditions: small-molecule microarray binding, higher = more signal;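 further: binding of the protein to compounds printed on small-molecule microarray slides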
# [8] = FRG1 promoter luciferase signal modulators, primary screen, FRG1 inhibition for FSHD, cell-based, C2C12 myotubes, firefly/Renilla luciferase, luminescence (AID 1084); conditions: higher = more signal, called active from +8 up or from −8 down
# [9] = binders of probe aFST on microarray, primary screen, stem cell growth factor project, biochemical, small-molecule microarray, fluorescence 635/667 (AID 1086); conditions: higher = more signal;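 further: score merges 667 nm fluorescence with signal-to-noise of each printed compound spot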
# [10] = binders of probe aHhip on microarray, primary screen, stem cell growth factor project, biochemical, small-molecule microarray, fluorescence 635/667 (AID 1087); conditions: higher = more signal;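 further: score merges spot fluorescence at 667nm with spot signal to noise ratio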
# [11] = tested on: PRMT1 (protein arginine N-methyltransferase 1); test: PRMT1 binders on small-molecule microarrays, primary screen, biochemical, small-molecule microarray, 635 nm fluorescence (AID 1088); conditions: small-molecule microarray binding, higher = more signal;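 further: binding of Prmt1 protein to compounds spotted on small-molecule microarray slides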
# [12] = yeast growth modulation, basal conditions, primary screen, YJM789 clinical isolate, OD600, 24 h (AID 1089);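 further: growth of clinical yeast isolate S. cerevisiae YJM 789 seeded 1000 cells per well; test concentration not given here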; conditions: S. cerevisiae YJM789 growth, higher = more signal, called active from +8 up or from −8 down
# [13] = fission yeast growth modulation, primary screen, strain 972, OD600, 24 h, no modulator (AID 1090);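 further: basal condition with compound alone and no growth modifier present; test concentration not given here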; conditions: S. pombe 972 growth, higher = more signal, called active from +8 up or from −8 down
# [14] = S. cerevisiae growth modulation with rapamycin, primary screen, strain BY4716, OD600, 96 h (AID 1091); conditions: higher = more signal, called active from +8 up or from −8 down; further: test concentration not given here
# [15] = target: Torsin-1A-interacting protein 2 (Homo sapiens) (UniProt Q8NFQ8); test: LULL1 binders on small-molecule microarray, primary screen, cell lysate, human LULL1 lysate, 635/667 nm fluorescence (AID 1092); conditions: hLULL1 lysate binding, 635 nm fluorescence, higher = more signal;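 further: probe is lysate of COS7 cells overexpressing human LULL1; score merges per-feature 667 nm fluorescence with signal-to-noise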
# Chain of Torsin-1A-interacting protein 2 (Homo sapiens) (Q8NFQ8 whole entry, looked up): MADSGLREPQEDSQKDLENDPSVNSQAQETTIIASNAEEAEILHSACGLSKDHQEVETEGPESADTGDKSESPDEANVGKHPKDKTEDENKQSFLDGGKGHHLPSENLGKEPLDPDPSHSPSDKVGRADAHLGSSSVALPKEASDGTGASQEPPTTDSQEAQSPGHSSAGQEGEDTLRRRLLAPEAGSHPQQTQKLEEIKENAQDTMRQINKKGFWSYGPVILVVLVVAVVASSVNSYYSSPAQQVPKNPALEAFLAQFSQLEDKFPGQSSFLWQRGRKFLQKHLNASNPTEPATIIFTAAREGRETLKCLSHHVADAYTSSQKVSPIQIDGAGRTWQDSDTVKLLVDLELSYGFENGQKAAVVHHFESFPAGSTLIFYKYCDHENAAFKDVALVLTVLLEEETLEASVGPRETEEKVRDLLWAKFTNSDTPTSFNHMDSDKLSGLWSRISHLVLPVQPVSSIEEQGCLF
# [16] = E. coli growth modulation, two-sided OD650, primary screen, E. coli filamentation project, strain DRC41, 24 h (AID 1093); conditions: OD650, 24 h, higher = more signal, called active from +8 up or from −8 down;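 further: MC1000 strain lacking acrAB efflux and sulA so SOS filamentation is blocked; test concentration not given here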
# [17] = small-molecule microarray binders of probe aLefty2, primary screen, biochemical, biotinylated probe, 635/667 nm fluorescence (AID 1094); conditions: higher = more signal;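 further: score merges spot fluorescence near 667 nm with spot signal-to-noise ratio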
# [18] = tested on: Noggin (protein binding on small-molecule microarray); test: Noggin binders on small-molecule microarray, primary screen, biochemical, 635/667 nm fluorescence (AID 1095); conditions: 635 nm fluorescence, higher = more signal;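 further: score merges 667 nm feature fluorescence with signal to noise over triplicate slides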
# [19] = target: Neurogenic locus notch homolog protein 3 (Homo sapiens) (UniProt Q9UM47); test: NOTCH3 binders on small-molecule microarray, primary screen, biochemical, 635/667 nm fluorescence (AID 1096); conditions: NOTCH3 binding, 635 nm fluorescence, higher = more signal
# [20] = small-molecule microarray binders of probe aEGFR, primary screen, biochemical, biotinylated probe, 635/667 nm fluorescence (AID 1097); conditions: higher = more signal;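 further: probe is a biotinylated anti-EGFR antibody binding compounds printed on slides; score combines fluorescence near 667 nm and signal to noise of each spot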
structure (smiles),measurement,setting,value
C[N+](C)(C)CCCC[C@@H]1NC(=O)[C@H]2C[C@@H](C(=O)NCCCCCCNC(=O)CS)[C@@H](c3cccc(OCCO)c3)N2C1=O,composite z-score,[1],0.227
same,composite z-score,[2],0.0439
same,composite z-score,[3],-0.172
same,composite z-score,[4],-0.83
same,composite z-score,[5],-1.34
same,composite z-score,[6],-0.861
same,composite z-score,[7],0.439
same,z-score,[8],0.816 (inactive)
same,composite z-score,[9],-0.948
same,composite z-score,[10],-0.261
same,composite z-score,[11],-0.452
same,z-score,[12],-0.173 (inactive)
same,z-score,[13],0.532 (inactive)
same,z-score,[14],-0.0564 (inactive)
same,composite z-score,[15],2.01
same,z-score,[16],0.154 (inactive)
same,composite z-score,[17],-0.0766
same,composite z-score,[18],-0.33
same,composite z-score,[19],-0.837
same,composite z-score,[20],-0.268
C=CCOC(=O)[C@H]1[C@@H]2C(=O)O[C@@H](c3ccccc3)[C@@H](c3ccccc3)N2[C@@H](c2ccc(OCCOC(=O)[C@@H]3C[C@@H]4C(=O)N[C@@H](CCCCNC(C)=O)C(=O)N4[C@@H]3c3ccc(O)cc3)cc2)[C@]12C(=O)Nc1ccccc12,composite z-score,[1],-0.475
same,composite z-score,[2],0.973
same,composite z-score,[3],-0.0512
same,composite z-score,[4],0.483
same,composite z-score,[5],0.795
same,composite z-score,[6],1.26
same,composite z-score,[7],1.32
same,z-score,[8],0.159 (inactive)
same,composite z-score,[9],-0.0579
same,composite z-score,[10],0.0176
same,composite z-score,[11],1.54
same,z-score,[12],1.7 (inactive)
same,z-score,[13],-0.133 (inactive)
same,z-score,[14],3.53 (inactive)
same,composite z-score,[15],2.6
same,z-score,[16],-0.264 (inactive)
same,composite z-score,[17],0.0025
same,composite z-score,[18],1.14
same,composite z-score,[19],1.08
same,composite z-score,[20],-0.0625
CC(C)C(=C=CC[C@@H](O)c1ccc(OCCO)cc1)C[C@@H](O)c1ccccn1,composite z-score,[1],-0.149
same,composite z-score,[2],0.651
same,composite z-score,[3],0.0297
same,composite z-score,[4],1.19
same,composite z-score,[5],0.344
same,composite z-score,[6],-0.272
same,composite z-score,[7],0.826
same,z-score,[8],0.463 (inactive)
same,composite z-score,[9],-0.0267
same,composite z-score,[10],-0.166
same,composite z-score,[11],1.19
same,z-score,[12],-1 (inactive)
same,z-score,[13],-0.141 (inactive)
same,z-score,[14],-0.347 (inactive)
same,composite z-score,[15],-0.27
same,z-score,[16],-0.162 (inactive)
same,composite z-score,[17],-0.235
same,composite z-score,[18],1.08
same,composite z-score,[19],0.813
same,composite z-score,[20],-0.133
CN(C)CCCCCCNC(=O)[C@@H]1C[C@@H]2C(=O)N[C@@H](Cc3ccccc3)C(=O)N2[C@@H]1c1ccc(O)cc1,composite z-score,[1],0.361
same,composite z-score,[2],1.57
same,composite z-score,[3],0.0127
same,composite z-score,[4],0.439
same,composite z-score,[5],0.644
same,composite z-score,[6],1.07
same,composite z-score,[7],1.42
same,z-score,[8],3.06 (inactive)
same,composite z-score,[9],0.901
same,composite z-score,[10],-0.0196
same,composite z-score,[11],1.53
same,z-score,[12],-0.18 (inactive)
same,z-score,[13],-0.899 (inactive)
same,z-score,[14],0.0891 (inactive)
same,composite z-score,[15],2.84
same,z-score,[16],-0.13 (inactive)
same,composite z-score,[17],0.195
same,composite z-score,[18],1.8
same,composite z-score,[19],1.09
same,composite z-score,[20],0.246
Cc1nc2cc(Br)ccc2c(=O)o1,composite z-score,[1],-0.296
same,composite z-score,[2],-0.185
same,composite z-score,[3],-0.158
same,composite z-score,[4],0.497
same,composite z-score,[5],1.1
same,composite z-score,[6],0.226
same,composite z-score,[7],0.861
same,z-score,[8],0.845 (inactive)
same,composite z-score,[9],1.04
same,composite z-score,[10],0.0383
same,composite z-score,[11],0.648
same,z-score,[12],-0.764 (inactive)
same,z-score,[13],0.597 (inactive)
same,z-score,[14],-1.07 (inactive)
same,composite z-score,[15],1.27
same,z-score,[16],-1.07 (inactive)
same,composite z-score,[17],-0.082
same,composite z-score,[18],0.198
same,composite z-score,[19],1.04
same,composite z-score,[20],0.104
